LMP1 NFkB inh – inhibitors of Epstein-Barr LMP1-induced NF-kappaB reporter | LMP1-induced NF-kappaB luciferase reporter cells, luminescence | inhibition, % at 12.5 µM | hit rate 0.69% among 350,000; in the data active means inhibition above about 41%; inconclusive means no clear call, values can overlap the other calls;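 further: 0% = neutral control wells and 100% = reference inhibitor control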
HSF-1 act – increases HSF-1 driven luciferase reporter signal | NIH3T3-HGL HSF-1 luciferase reporter, MG132, 8 h; 100% = twice DMSO control signal | activation, % at 9 µM | hit rate 1.7% among 300,000 | AID 504408;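 active means mean replicate activation of at least 50% with a set share of replicates each reaching 50%; inconclusive means only one of those two conditions met; inactive means mean below 50% and too few replicates reaching it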;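 further: 0% = median of the neutral control wells and 100% = twice that signal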
TWEAK Fn14 block – inhibitors of TWEAK-Fn14 interaction signaling. TWEAK-stimulated Fn14 reporter cells, luciferase luminescence, 8 h. inhibition, % at 10 µM. hit rate 2% among 360,000. AID 1159606; in the data active means inhibition above about 50%
TROY signal inh – TROY signaling inhibition; Q293 LMP1-TROYcd NF-kB luciferase reporter, 4 h; hit rate 0.98% among 360,000; inhibition, % at 10 µM;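 active means compounds whose plate-normalised and pattern-corrected inhibition of the luciferase reporter signal at the single screening dose is 50% or more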
HSP90 inh – blocks HSP90-mediated luciferase refolding in reticulocyte lysate; Rabbit reticulocyte lysate, luciferase refolding luminescence, 3 h; inhibition, % at 5.6 µM; hit rate 0.91% among 290,000; AID 1789;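 active means inhibition above the screen-wide mean plus 3 SD, computed separately per campaign, cut at about 16% in these data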;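 further: 0% = DMSO wells and 100% = 60 µM geldanamycin wells; inhibitors lower the luminescence because luciferase stays unfolded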
HSF1 inhib – HSF1 inhibition; NIH3T3-HGL HSE-luciferase, MG132-induced, luminescence 8 h; stronger effect = lower value; activity change, negative = inhibition, % at 7.5 µM (by protocol); hit rate 0.77% among 300,000;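 active means more than half of replicate wells show activity change below -50%, luminescence cut by over half; inconclusive means some wells, but at most half, below -50%; inactive means no replicate well below -50%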;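 further: luciferase reports HSF-1 transcriptional activity via heat shock element; 0% = median of DMSO wells and -100% = zero luminescence signal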
An asterisk follows results filed as active; ? = inconclusive; · = no result given. Compounds with a hit are over-represented: about 4.7% of the library has one in this group of screens.

SMILES | LMP1 NFkB inh | HSF-1 act | TWEAK Fn14 block | TROY signal inh | HSP90 inh | HSF1 inhib
CC(=O)NS(=O)(=O)c1ccc(NC(=O)c2cccc(S(=O)(=O)N3CCc4ccccc43)c2)cc1 | 0.1 | 2.7 | 3.0 | 1.0 | -2.2 | -3.9
Nc1ccc(Oc2ccccc2-c2ccccc2)cc1 | 29.4 | 1.4 | 82.5* | 68.5* | · | -4.1
COc1cccc(-c2ccc3ncnc(NCc4cccc(C)c4)c3c2)c1 | 13.1 | · | 62.9* | 50.0* | · | ·
COC(=O)c1ccc(-c2ccc(C(c3c(C)[nH][nH]c3=O)c3c(C)[nH][nH]c3=O)o2)cc1 | -0.9 | 4.5 | 55.7* | 13.0 | 14.6 | 6.0
COc1ccc(-c2cc(CNc3nc(NC(C)C)nc4cc(-c5ccccc5)sc34)on2)cc1 | · | · | -40.8 | -44.0 | · | ·
COc1ccc(-c2csc(Nc3ccccn3)n2)cc1OC | -47.7 | 47.5 | -4.3 | -46.6 | 2.2 | 22.1
O=C(Nc1cccs1)Nc1ccc(F)cc1F | 0.9 | 98.2* | -6.2 | -21.6 | -6.0 | 46.7
CC12CCC3C(CCC4CC(O)CCC43C)C1CC(=O)C2 (stereo not given) | · | · | -6.7 | 4.0 | · | ·
Nc1ncnc(NCc2ccccc2)c1[N+](=O)[O-] | 24.4 | -6.8 | 39.5 | 10.8 | 1.3 | -7.5
O=C(NC1CCCCC1)C1CCCN1S(=O)(=O)c1ccc(F)cc1 (stereo not given) | 8.0 | 15.3 | 15.9 | 78.0* | -0.9 | -3.6
CC1=C(C(=O)N(C(C)C)C(C)C)CC(CC(=O)NCc2ccco2)C(=O)N1Cc1ccc(C(C)(C)C)cc1 (stereo not given) | · | · | -5.1 | 6.6 | · | ·
O=C(O)CCc1ccc(-c2cccs2)n1NC(=O)c1ccco1 | -2.6 | -30.6 | 104.5* | 5.3 | 5.4 | -5.4
O=C(Nc1ccc(N=Nc2ccccc2)cc1)c1ccc(Cl)cc1Cl | -0.3 | -8.8 | -18.0 | -24.7 | -3.0 | 0.8
COc1ccc(/C=N/NC(=O)c2ccoc2C)cc1COc1c(C)cccc1C | 21.2 | ? | 74.4* | 41.1 | -1.0 | 46.3
O=C(NNCc1ccccc1)c1ccccc1 | 17.4 | · | 64.8* | 24.4 | · | ·
CCC(CC)C(=O)N(C)c1c(C)nc2c(OCc3ccc(F)c(F)c3)cccn12 | · | · | 10.4 | 18.3 | · | ·
O=C1Nc2cnc(Cl)nc2Nc2ccccc21 | · | · | 14.9 | -0.2 | · | ·
Cc1ccc(C(=O)Nc2cnc3ccccc3c2)cc1 | 78.6* | -73.2 | 105.2* | 86.8* | 87.3* | -67.4*
CNc1cncc(-c2ccc(C)cc2)n1 | · | · | -28.1 | -31.2 | · | ·
COc1ccc2[nH]cc(/C=C/C(=O)c3ccccc3)c2c1 | -45.4 | 112.7* | 13.8 | -45.8 | -1.6 | 63.2
Cc1cc(C)c(S(=O)(=O)N/N=C/c2ccc3c(c2)OCO3)c(C)c1 | -8.3 | -63.7 | 5.8 | -17.1 | -2.6 | -55.4*
COc1cc(C(=O)NNC(=O)CNC(=O)C2CCCCC2)ccc1OC(C)C | 2.5 | · | -9.5 | 0.2 | · | ·
Cc1[nH]c(-c2ccc(F)cc2)cc1C(=O)N1CCN(c2ccc(Cl)cc2)CC1 | -6.3 | 43.0 | 89.5* | 14.6 | 3.9 | 20.1
O=C(O)CCN1C(=O)C2C3c4ccccc4C(c4ccccc43)[C@@H]2C1=O (stereo not given in full) | -5.7 | 4.0 | 9.4 | 7.5 | 5.2 | -6.7
Cc1c(C)c2cccnc2c2ncccc12 | 86.3* | · | -36.1 | 6.5 | · | ·
SMILES | LMP1 NFkB inh | HSF-1 act | TWEAK Fn14 block | TROY signal inh | HSP90 inh | HSF1 inhib
O=C(O)CSc1nnc(-c2ccccc2)c(-c2ccccc2)n1 | -6.1 | -2.2 | 26.9 | 6.0 | -3.6 | -0.9
CCOC(=O)c1c(C)[nH]c(C(=O)COC(=O)C2(C)CC2(Cl)Cl)c1C (stereo not given) | -23.4 | 55.9* | 19.9 | -10.9 | 1.0 | 21.0
CC(C)NC(=O)N1Cc2cc(C(=O)NC3CCCC3)nc(-c3cccc(-c4cccnc4)c3)c2[C@@H]1CCO | · | · | 14.9 | -5.5 | · | ·
O=C(Cc1ccccc1Cl)Nc1cccc(S(=O)(=O)N2CCCCCC2)c1 | 5.3 | · | 8.9 | 7.6 | · | ·
CC(=O)Nc1cc(-c2cccnc2)cn2c(-c3cccc(C(F)(F)F)c3)cnc12 | · | · | -23.1 | 0.0 | · | ·
COc1ccc(NC(=O)CCSc2ccc(C)cc2)cc1 | -8.4 | 7.5 | 13.3 | -9.6 | 4.7 | -5.7
COc1ccc2cc3c(N)nn(C(=O)c4ccccc4[N+](=O)[O-])c3nc2c1 | 63.0* | -62.7 | 81.9* | 28.8 | -3.4 | -53.5*
CCc1nc2c(OCc3cc(Cl)cc(Cl)c3)cccn2c1N(C)C(=O)c1cccc(OC)c1 | · | · | -26.1 | -2.5 | · | ·
Cc1ccccc1/C=C\c1nc2ccccc2c(=O)[nH]1 | -31.7 | 121.6* | 26.7 | -3.2 | -1.3 | 70.4
COc1ccc(S(=O)(=O)N2CCCC(C(=O)NCc3ccco3)C2)cc1OC (stereo not given) | -2.1 | 5.1 | 8.6 | 3.5 | -4.0 | 3.5
Nc1ccn(Cc2ccccc2)n1 | 8.8 | 14.7 | 33.5 | 3.0 | -2.4 | -3.1
Cc1cccc(C(=O)OC2CCOC2=O)c1O (stereo not given) | -0.5 | -0.6 | 89.0* | -24.8 | 3.5 | 2.0
O=C(c1cccc(-c2nnc(-c3ccccc3)o2)c1)N1CCCCC1 | -22.3 | 56.9* | -28.3 | -61.3 | -3.2 | 39.5
Cn1cccc1/C=C1\SC(=O)N(c2ccccc2)C1=O | -32.8 | 64.7* | 3.7 | -59.8 | 1.0 | 23.6
FC(F)(F)c1nc(N2CCN(c3ccccc3)CC2)nc2c1CCCCC2 | -3.5 | -2.2 | 93.5* | 57.2* | -1.3 | -0.5
Cc1nn(-c2ccccc2)nc1C(=O)Nc1cccc(C(=O)NC2CC2)c1 | 11.1 | · | 31.1 | 5.3 | · | ·
CC1(C)CC(=O)c2cc(C(=O)NCc3ccco3)c(=O)n(-c3ccccc3)c2C1 | 11.9 | -3.1 | 82.6* | · | -1.9 | -7.2
Cc1cc(C)cc(OCC(O)CN2C(=O)NC(C)(C)C2=O)c1 (stereo not given) | -32.2 | 64.1* | -5.4 | -8.5 | -1.9 | 35.6
Cc1ccccc1/C(N)=N/OC(=O)c1ccc(F)cc1 | -35.4 | 57.8* | 1.9 | -22.2 | -3.3 | 27.0
O=c1ccc2ccc(Oc3ccc([N+](=O)[O-])cc3[N+](=O)[O-])cc2o1 | · | 68.2* | · | · | -1.2 | 32.6
N#Cc1c(NC(=O)/C=C/C(=O)O)sc2c1CCN(Cc1ccccc1)C2 | 2.2 | 58.7* | -1.3 | 19.5 | 1.5 | 16.1
O=C(Nc1ccn(CCCNCc2cccc3ccccc23)c(=O)n1)OCc1ccccc1 | 0.4 | · | -12.7 | 7.7 | · | ·

Screening results deposited in PubChem by several laboratories.
